A selection: hits, their analogues and other compounds. The true share with any hit is near 5.4%.
PP1 counter: PP1-alpha phosphatase inhibitors, primary screen, counter-screen for PP5 inhibitor project, biochemical, fluorescence, OMFP substrate, single point | purified PP1alpha | inhibition, % at 6.7 µM | AID 2235, 2010 | 0.9% of 320,000 active | Serine/threonine-protein phosphatase PP1-alpha catalytic subunit (Homo sapiens), P62136;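 active = inhibition above the mean inhibition of all tested compounds plus 3 SD, computed separately for each screening campaign, cut at about 15% in these data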
Target sequence (P62136 whole entry, looked up): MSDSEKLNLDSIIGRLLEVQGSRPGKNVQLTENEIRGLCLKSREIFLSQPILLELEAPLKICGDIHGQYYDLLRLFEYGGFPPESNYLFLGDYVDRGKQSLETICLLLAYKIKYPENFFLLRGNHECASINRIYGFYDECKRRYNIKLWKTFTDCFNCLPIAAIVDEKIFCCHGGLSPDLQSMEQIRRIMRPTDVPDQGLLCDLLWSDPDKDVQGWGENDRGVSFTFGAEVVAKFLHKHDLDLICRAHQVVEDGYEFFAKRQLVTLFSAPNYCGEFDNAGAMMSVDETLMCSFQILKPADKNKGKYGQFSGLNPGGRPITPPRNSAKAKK
CSC inhib: cancer stem cell viability inhibitors, primary screen, luminescence | cancer stem cell-like cells viability | inhibition, % at 7.5 µM | 1.1% of 300,000 active; in the data active = inhibition above about 75%; inconclusive = no clear call, values can overlap the other calls; tested in HMLE shEcad cells
Calb FLC: C. albicans growth inhibition with fluconazole, primary screen, CaCi-2 strain, Alamar Blue fluorescence | 0.57% of 300,000 active | AID 1979, 2009 | growth inhibition, % (test concentration not listed) | C. albicans CaCi-2 (fluconazole-resistant clinical isolate) + fluconazole, 48 h;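 active = growth inhibition above about 58% in most replicates, limit read from the data, passing the limit was not always enough; inconclusive = exactly half the replicates above a set limit; inactive = most replicates below a set limit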;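 note: all wells also contain fluconazole at 8 µg/ml as a sub-toxic cotreatment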
PP5 inh: PP5 phosphatase inhibitors, primary screen, biochemical, fluorescence | purified PP5c, OMFP substrate fluorescence | inhibition, % at 6.7 µM | 0.18% of 320,000 active;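 active = inhibition above the campaign's mean inhibition across all tested compounds plus 3 SD, cut at about 9.5% in these data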
ALR H2O2 inh: inhibitors of human ALR sulfhydryl oxidase, primary screen, biochemical, H2O2 detection, HRP-luminol luminescence, single point; purified ALR, DTT oxidation; inhibition, % (test concentration not listed); FAD-linked sulfhydryl oxidase ALR (Homo sapiens), P55789; AID 485317, 2010; 3.8% of 290,000 active;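 active = mean replicate inhibition above about 79%, with every replicate also reaching it, limit read from the data; inconclusive = only one of the two criteria met; inactive = mean below limit and not every replicate reaching it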
Target sequence (P55789 whole entry, looked up): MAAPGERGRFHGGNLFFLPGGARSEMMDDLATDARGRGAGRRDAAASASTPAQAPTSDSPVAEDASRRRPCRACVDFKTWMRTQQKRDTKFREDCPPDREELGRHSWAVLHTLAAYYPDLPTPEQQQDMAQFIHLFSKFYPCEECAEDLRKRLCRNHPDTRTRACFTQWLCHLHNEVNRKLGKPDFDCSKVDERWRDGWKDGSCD
A number is an active result.

What do the screens show for `COc1ccc(CCN2C(=NC(=O)CC(C)C)SC3CS(=O)(=O)CC32)cc1OC` (stereo not drawn)?
PP1 counter: inactive; CSC inhib: inactive; Calb FLC: inactive; PP5 inh: inactive; ALR H2O2 inh: inactive

How did COc1ccc(-c2csc(N(CCCN(C)C)C(=O)c3ccc(F)cc3)n2)cc1 do in these assays?
PP1 counter: inactive; CSC inhib: inactive; Calb FLC: inactive; PP5 inh: inactive; ALR H2O2 inh: 86.6

How did COc1cc(CNc2ccc3[nH]c(=O)[nH]c3c2)ccc1OCc1ccc(F)cc1Cl do in these assays?
CSC inhib: inactive; Calb FLC: inactive; ALR H2O2 inh: inactive

Results for Cc1cccc(NC(=O)c2nc[nH]c2C(=O)NCCCNC(=O)c2[nH]cnc2C(=O)Nc2cccc(C)c2)c1 ?
CSC inhib: 77; ALR H2O2 inh: inactive

Results for Cc1csc2nc(O)c(C(=O)NCc3ccc4c(c3)OCO4)c(=O)n12 ?
PP1 counter: 17; CSC inhib: inactive; Calb FLC: inactive; PP5 inh: inactive

How did O=C(NNC(=O)c1cc(Cl)ccc1O)c1ccc(NS(=O)(=O)c2cccs2)cc1 do in these assays?
PP1 counter: inactive; CSC inhib: 95; Calb FLC: 84; PP5 inh: inactive; ALR H2O2 inh: inactive

What do the screens show for `CN(CC(=O)Nc1ccc(N2CCOCC2)cc1)CC(=O)Nc1ccc(N2CCOCC2)cc1`?
PP1 counter: inactive; CSC inhib: inactive; Calb FLC: inactive; PP5 inh: inactive; ALR H2O2 inh: inactive

How did O=C(CSc1nc(=O)n(CCCN2CCOCC2)c2c1CCC2)Nc1cccc(F)c1 do in these assays?
PP1 counter: inactive; CSC inhib: inactive; Calb FLC: inactive; PP5 inh: inactive; ALR H2O2 inh: 97

What do the screens show for `Clc1ccc(OCc2nnc(SCc3nnc(-c4ccccc4)o3)o2)c(Cl)c1`?
PP1 counter: inactive; CSC inhib: inactive; Calb FLC: inactive; PP5 inh: inactive; ALR H2O2 inh: inactive

What do the screens show for `C=CCOc1cccc(CNc2ccc3[nH]c(=O)[nH]c3c2)c1`?
PP1 counter: inactive; CSC inhib: inactive; Calb FLC: inactive; PP5 inh: inactive; ALR H2O2 inh: 99

How did CSCCC(NC(=O)COc1ccccc1)C(=O)OCCOc1ccc(C)cc1 (stereo not drawn) do in these assays?
PP1 counter: inactive; PP5 inh: inactive; ALR H2O2 inh: inactive

Results for COc1nc(-c2ccccc2Cl)ccc1C#N ?
PP1 counter: inactive; CSC inhib: inactive; Calb FLC: inactive; PP5 inh: inactive; ALR H2O2 inh: 98

What do the screens show for `Cc1ccc(S(=O)(=O)N2[C@@H](c3ccc(Cl)cc3)C(C(=O)O)=CC[C@H]2c2cccc(Cl)c2)cc1`?
PP1 counter: inactive; CSC inhib: inactive; PP5 inh: inactive; ALR H2O2 inh: inactive

How did COc1ccc(C(CNC(=O)c2cccc(S(=O)(=O)N3CCCC(C)C3)c2)N(C)C)cc1 (stereo not drawn) do in these assays?
PP1 counter: inactive; PP5 inh: inactive; ALR H2O2 inh: inactive

Results for CN(C)c1ccc(CN(C(=O)c2cc3ccccc3oc2=O)C2CCS(=O)(=O)C2)cc1 (stereo not drawn) ?
PP1 counter: inactive; CSC inhib: inactive; Calb FLC: inactive; PP5 inh: inactive; ALR H2O2 inh: 89

What do the screens show for `Cn1c(-c2ccc3nc(N)sc3c2)nc2cc(N)ccc21`?
PP1 counter: inactive; CSC inhib: inactive; Calb FLC: inactive; PP5 inh: inactive; ALR H2O2 inh: 98.5

Results for COc1cccc(NC(=O)c2nc(S(C)(=O)=O)ncc2Cl)c1 ?
PP1 counter: inactive; CSC inhib: 112.9; Calb FLC: inactive; PP5 inh: inactive

What do the screens show for `O=C(NCCN1CCOCC1)c1cc2sccc2n1Cc1ccc(F)cc1`?
PP1 counter: inactive; CSC inhib: inactive; Calb FLC: inactive; PP5 inh: inactive; ALR H2O2 inh: 96.6

What do the screens show for `S=c1[nH]ncn1/N=C/c1ccccc1`?
PP1 counter: inactive; CSC inhib: inactive; Calb FLC: inactive; PP5 inh: inactive; ALR H2O2 inh: 98

How did Cc1nn(Cc2ccc(C(=O)NN)cc2)c(C)c1Cl do in these assays?
PP1 counter: inactive; CSC inhib: inactive; Calb FLC: inactive; PP5 inh: inactive

What do the screens show for `O=c1c2ccccc2oc2ccc(NCCCn3ccnc3)cc12`?
PP1 counter: inactive; CSC inhib: inactive; Calb FLC: inactive; PP5 inh: inactive; ALR H2O2 inh: inactive

What do the screens show for `Oc1ccc(NC(=S)Nc2ccc(F)cc2)cc1`?
PP1 counter: inactive; CSC inhib: inactive; Calb FLC: inactive; PP5 inh: inactive; ALR H2O2 inh: 98

How did COc1cccc(-c2nc(CS(=O)(=O)CC(=O)NC3CCCC3)c(C)o2)c1 do in these assays?
PP1 counter: inactive; CSC inhib: inactive; Calb FLC: inactive; PP5 inh: inactive; ALR H2O2 inh: 98

Results for O=[N+]([O-])c1ccc(CNc2cccc(Cl)c2)s1 ?
PP1 counter: inactive; CSC inhib: inactive; Calb FLC: inactive; PP5 inh: inactive; ALR H2O2 inh: inactive

What do the screens show for `O=C(CNC(=O)c1ccccc1F)OCC(=O)c1ccc(Cl)s1`?
PP1 counter: inactive; CSC inhib: inactive; Calb FLC: inactive; PP5 inh: inactive; ALR H2O2 inh: inactive

How did Oc1cccc(/C=N/N2CCCCC2)c1O do in these assays?
PP1 counter: inactive; CSC inhib: inactive; Calb FLC: inactive; PP5 inh: inactive; ALR H2O2 inh: 99

How did COc1ccc(CCNc2ncnc3[nH]ncc23)cc1OC do in these assays?
PP1 counter: inactive; CSC inhib: inactive; Calb FLC: inactive; PP5 inh: inactive; ALR H2O2 inh: inactive

How did O=S(=O)(c1ccc(F)cc1)N1CCN(c2ccc(-c3ccccc3)nn2)CC1 do in these assays?
PP1 counter: inactive; CSC inhib: inactive; Calb FLC: inactive; PP5 inh: inactive

What do the screens show for `Oc1ccc(-c2n[nH]c(=S)n2-c2ccc3c(c2)OCCO3)c(O)c1`?
PP1 counter: inactive; CSC inhib: inactive; Calb FLC: inactive; PP5 inh: inactive; ALR H2O2 inh: 86

Results for C=CCn1c(C)csc1=Nc1ccc(C(C)=O)cc1 ?
PP1 counter: inactive; CSC inhib: inactive; Calb FLC: inactive; PP5 inh: inactive; ALR H2O2 inh: inactive

What do the screens show for `COc1ccc(/C=N/c2nc3ccccc3n2CCN2CCCCC2)cc1OC`?
PP1 counter: inactive; CSC inhib: inactive; Calb FLC: inactive; PP5 inh: inactive

How did Oc1ccccc1/C=N/NC(=S)NC1CC2CC1C1C=CCC21 (stereo not drawn) do in these assays?
PP1 counter: inactive; CSC inhib: 99.6; Calb FLC: inactive; PP5 inh: inactive; ALR H2O2 inh: inactive

What do the screens show for `Cc1ccc(-c2nc(CS(=O)(=O)CC(=O)NCCCN3CCN(C)CC3)c(C)o2)cc1`?
PP1 counter: inactive; CSC inhib: inactive; Calb FLC: inactive; PP5 inh: inactive; ALR H2O2 inh: inactive

Source: PubChem (several laboratories)
